From PubChem
Most compounds without a hit are left out; they make up all but 10% or so of the library.
MCF10A rerep: inducers of DNA re-replication in MCF 10A breast cells | MCF 10A DNA re-replication, Hoechst nuclear intensity, 48 h | AID 624296 | Potency, µM (series often up to 46.1 µM), for inactives: at the top dose activity, positive = re-replication, most hits filed as activators | hit rate 2.9% among 350,000; also: % of control where 0% means no effect; nearly all actives have a fitted effect of over 50% in size
Gal4-VP16 FLuc: Gal4-VP16 reporter inhibition counter-screen. Drosophila S2 Gal4-VP16 UAS-luciferase, luminescence, 20 h. Potency, µM (highest dose often 53.6 µM), for the others: top-dose activity, negative = inhibition, actives largely listed as inhibitors. hit rate 3.5% among 310,000;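 also: Gal4-VP16 expression switched on by copper sulfate through the metallothionein promoter; % is scaled to controls: 0 for no effect and ±100 for the full control effect; nearly all actives have a fitted effect of over 50% in size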
KB-3-1 cytotox: kills parental KB-3-1 adenocarcinoma cells; KB-3-1 viability, CellTiter-Glo ATP luminescence, 72 h; AID 1347075; hit rate 1.4% among 400,000; Potency, µM (doses to about 46.1 µM), usual class: cytotoxic; also: % is scaled to controls: 0 for no effect and ±100 for the full control effect; nearly all actives have a fitted effect of over 60% in size
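Parental KB-3-1 adenocarcinoma cells in phenol-red-free DMEM with 10% FBS were pin-treated with compounds at several concentrations, incubated 72 h at 37 °C, and viability read by CellTiter-Glo luminescence; concentration-effect curves were fitted after normalization.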
RORg inh: ROR gamma (mouse) transcription inhibition; hit rate 5.4% among 310,000; P51450; Drosophila S2 Gal4-RORgamma UAS-luciferase reporter, 20 h; Potency, µM (top dose mostly 53.6 µM), inactives show top-dose activity change, negative = inhibition, usual class: inhibitors; also: % is scaled to controls: 0 for no effect and ±100 for the full control effect; nearly all actives have a fitted effect of over 60% in size
Target sequence (P51450 whole entry, looked up, the tested form may be a part): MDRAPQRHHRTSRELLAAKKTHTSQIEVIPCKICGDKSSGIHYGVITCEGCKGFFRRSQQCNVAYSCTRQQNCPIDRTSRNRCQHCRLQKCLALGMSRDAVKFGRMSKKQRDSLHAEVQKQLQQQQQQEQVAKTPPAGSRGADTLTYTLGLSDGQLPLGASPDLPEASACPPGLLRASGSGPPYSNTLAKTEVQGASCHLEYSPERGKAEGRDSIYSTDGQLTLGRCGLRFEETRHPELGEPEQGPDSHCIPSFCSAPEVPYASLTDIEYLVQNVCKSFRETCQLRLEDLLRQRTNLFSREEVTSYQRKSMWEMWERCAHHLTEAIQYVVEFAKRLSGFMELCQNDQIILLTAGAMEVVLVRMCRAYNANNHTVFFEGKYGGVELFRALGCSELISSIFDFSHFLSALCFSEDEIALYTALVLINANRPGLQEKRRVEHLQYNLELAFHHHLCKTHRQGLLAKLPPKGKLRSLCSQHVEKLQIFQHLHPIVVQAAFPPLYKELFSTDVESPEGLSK
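Luminescence from a UAS-regulated Photinus luciferase reporter in stably transfected Drosophila Schneider cells is measured; decreased signal marks ROR gamma inhibition. Fusion expression is induced by 700 uM copper sulfate for 20 hr.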
SW480 rerep: induces DNA re-replication in SW480 colon adenocarcinoma cells; SW480 DNA re-replication, Hoechst DNA content imaging, 48 h; Potency, µM (top dose mostly 46.1 µM), for inactives: top-dose re-replication activation, most hits filed as activators; hit rate 1.8% among 340,000; AID 624297; also: % of control where 0% means no effect; nearly all actives have a fitted effect of over 55% in size
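Hoechst fluorescence of nuclei (405 nm excitation, 500-530 nm emission) measured by plate-scanning imager after 48 hr compound exposure at 37 C; re-replication scored as increased number of nuclei with elevated intensity.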
KB-V1 MDR tox: kills drug-selected multidrug resistant KB-V1 cells | KB-V1 MDR cells viability, CellTiter-Glo, 72 h | Potency, µM (titrated, usually from 46.1 µM), actives largely listed as cytotoxic | hit rate 3.4% among 400,000 | AID 1347076; also: % is scaled to controls: 0 for no effect and ±100 for the full control effect; nearly all actives have a fitted effect of over 60% in size
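qHTS viability screen in drug-selected KB-V1 MDR cells: 72 h compound treatment at 37 degrees C, ATP luminescence end point.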
* = called active by the depositor; i = inactive; u = inconclusive; x = no result given; ! = a repeat was not active; [ ] = remark or other dose. Calls follow the shape of the dose curve; as a rule, active = well fitted curve in the direction sought with a large enough effect; inconclusive = small, poorly fitted or top-dose-only effect, or another doubt; inactive = no such curve, though single readings can be large; an effect the other way counts as inactive or inconclusive. Potency is read from the fitted curve at half-maximal effect.

SMILES	MCF10A rerep	Gal4-VP16 FLuc	KB-3-1 cytotox	RORg inh	SW480 rerep	KB-V1 MDR tox
N[C@@H](Cc1cc(CP(=O)(O)O)cc(-c2ccccc2Cl)c1)C(=O)O	x	-7%	x	1%	x	x
CCOC(=O)C1(CC2CCCCO2)CCN(Cc2nccn2-c2cccc(C)c2)CC1 (configuration not stated)	5%	13µM*	i	4.5µM*	8%	i
COc1ccc(/C=C/C(=O)NC(=S)NNC(=O)c2ccco2)cc1	u	u	u	3.2µM*	u	u
Oc1ccc(C[C@H]2CNC(=S)N2C[C@H]2CCCN2C[C@H](Cc2ccccc2)N2C[C@H](Cc3ccc(O)cc3)N(CCc3ccccc3)C2=S)cc1	x	x	u	x	x	i
CCc1ccc(C(C)NC(=S)NCc2ccc(F)cc2)cc1 (configuration not stated)	26µM*	5µM*	u	2.2µM*	u	i
COc1ccc(N2C(S)=C(C#N)C(=O)NC2c2ccc(OC)c(OC)c2)cc1 (configuration not stated)	25%	-28%	i	11µM*	14%	i
CCOC(=O)c1oc2ccccc2c1NC(=O)COc1ccc(F)cc1	u	u	i	12%	-3%	8.2µM*
CCOC(=O)C(C(=O)OCC)N(Cc1cc(OC)ccc1OC)C(=O)C1CC(CO[Si](C)(C)C(C)(C)C)=CN1C(=O)OC(C)(C)C (configuration not stated)	x	1%	x	16%	x	x
COc1cc(/C=C2\SC(=Nc3ccccc3)NC2=O)cc(Cl)c1O	21µM*	-1%	i	-23%	u	i
O=C(CCNS(=O)(=O)c1cccc2nsnc12)Nc1ccc(F)cc1	x	x	i	x	x	i
NC(COCc1ccccc1)c1csc(Nc2nncc3ccccc23)n1 (configuration not stated)	x	x	i	x	x	u
CCOC(=O)c1c(NC(=O)c2ccc(S(=O)(=O)N(C)C3CCCCC3)cc2)sc2c1CCN(C(C)C)C2	x	x	i	x	x	i
CCOc1cc(C(=O)OCC(=O)Nc2cccc(S(=O)(=O)NC3=NCCCCC3)c2)cc(OCC)c1OCC	8%	x	i	x	-1%	8.2µM*
COCCCNC(=O)Cn1c(=O)n(-c2ccc(C)cc2)c(=O)c2c1c1cc(C)ccc1n2C	x	x	i	x	x	i
CC(C)N1CCC(C)(C(=O)Nc2ccc(Cl)c(Cl)c2)C1 (configuration not stated)	x	x	i	x	x	i
O=C(Cn1ncc2c([nH]c3ccccc32)c1=O)NCc1cccc(Cl)c1	x	x	i	x	x	i
COc1ccc(-c2nc3ccccc3s2)cc1O	-7%	8.9µM*	i	10µM*	-40%	i
Cc1cc(NC(=O)c2ccccc2)n(-c2nc3ccccc3[nH]2)n1	8%	2.8µM*	i	1µM*	6%	i
CCN(CC)S(=O)(=O)c1cc(NC(=O)C(C)OC(=O)c2[nH]c(C)c(C(C)=O)c2C)ccc1C (configuration not stated)	u	-29%	u	u	4%	21µM*
COc1ccc(-c2c(C)c3ccc(O)c(CN4CCCCC4)c3oc2=O)cc1OC	x	x	i	x	x	i
COc1ccc(C(=O)COc2ccc(F)cc2)c(O)c1	-8%	-3%	i	5%	4%	i
c1ccc(CSc2nc3ccccc3[nH]2)cc1	4%	u	i	-22%	-1%	i
O=C(CNC(=O)c1cccc(Br)c1)N/N=C/c1cccs1	1%	-4%	i	u	u	u
CC(=O)N1CCCc2cc(S(=O)(=O)N3CCC(C)CC3)ccc21	-2%	-1%	i	3%	-109%	21µM*
COc1ccc(OC)c(C2CC(c3c(-c4ccccc4)c4cc(Cl)ccc4[nH]c3=O)=NN2S(C)(=O)=O)c1 (configuration not stated)	7.3µM*	-8%	i	u	u	i
SMILES	MCF10A rerep	Gal4-VP16 FLuc	KB-3-1 cytotox	RORg inh	SW480 rerep	KB-V1 MDR tox
Fc1ccc(NC(=S)Nc2ccccc2OC(F)F)cc1Cl	u	u	u	u	x	16µM*
CCC(C)[C@H]1CNC(=O)C(=O)N1CCc1cccc2ccccc12 (some centres not stated)	x	x	x	x	x	i
CCNc1nc(Oc2ccc(F)cc2)cc(C(F)(F)F)n1	3%	-6%	i	2%	-3%	i
CCC(=O)Nc1ccccc1C(=O)OCC(=O)c1ccccc1	6%	-26%	i	10µM*	-11%	u
Cc1ccc(-c2nc(NC(=O)c3nn(C)cc3[N+](=O)[O-])sc2C)cc1C	u	-1%	u	20%	1.5µM*	15µM*
Cc1c(C(=O)N2CCOCC2)[nH]c2c1C(=O)CC(c1ccccc1Cl)C2 (configuration not stated)	12%	5%	18µM*	-32%	15%	u
COCCCN(C(=S)Nc1cc(Cl)cc(Cl)c1)C(C)c1ccccn1 (configuration not stated)	u	u	i	7.1µM*	-18%	u
CCOc1ccc(C(C)=O)cc1N1C(=O)C2C3C=CC(C3=C(C)C)C2C1=O (configuration not stated)	-10%	0%	i	-20%	-9%	16µM*
Cc1nc2ccccc2c(=O)n1-c1ccc(NC(=O)c2ccccc2[N+](=O)[O-])cc1	x	x	i	x	x	i
CCOc1ccc(NC(=O)CN(C)C(=O)c2cc(-c3ccc(OC)cc3)nc3ccccc23)cc1OCC	16µM*	x	i	x	3%	u
Cc1ccccc1C(=O)N1CCN(c2ccc([N+](=O)[O-])c(NCc3cccnc3)c2)CC1	4%	-2%	i	u	-1%	4.1µM*
O=S1(=O)CC(O)C(N=Nc2c(O)n(Cc3ccccc3)c3ccccc23)C1 (configuration not stated)	-2%	1%	i	6%	u	i
CCC=O	x	-17%	x	-11%	x	x
N#Cc1cc(C(=O)c2cc(Cl)ccc2O)cn(-c2ccccc2)c1=O	1%	-15%	i	u	0%	i
O=C(O)CCNc1nc(-c2ccccc2)c2cc(Br)ccc2n1	2%	13%	i	-29%	-11%	i
O=C(Nc1ccccc1-c1nc2ccccc2[nH]1)c1ccc(S(=O)(=O)N2CCCCC2)cc1	u	-4%	i	-14%	5%	u
CC(C)(C)c1ccc(C(=O)NC2CCN(Cc3ccccc3)CC2)cc1	-1%	-5%	u	0%	16µM*	i
S=C(NCc1ccccc1)NNc1ccccc1	-2%	3.2µM*	i	1.4µM*	1%	i
CC1CN(C(=S)Nc2ccccc2)CC(C)O1 (configuration not stated)	0%	-18%	i	-31%	-1%	i
